In PubChem BioAssay (Tox21):
“And” between values parts separate entries of the source, which are not always exact repeats. Equal values may be shown once. Results filed as inconclusive are left out. Entries that show only a call come without a potency. Some structures have more than one record in an assay (separate samples or runs), and their calls can disagree. The source made the active and inactive calls. Unless noted, calls come from the whole dose curve; as a rule, active = well fitted cell-killing curve with a large enough effect in the repeat runs; inconclusive = weak or mixed curves, or effect the other way; inactive = no such curve, though single readings can be large or run the other way.

Biological target: Vitamin D3 receptor (Homo sapiens) (UniProt P11473)
Sequence (P11473 whole entry, looked up): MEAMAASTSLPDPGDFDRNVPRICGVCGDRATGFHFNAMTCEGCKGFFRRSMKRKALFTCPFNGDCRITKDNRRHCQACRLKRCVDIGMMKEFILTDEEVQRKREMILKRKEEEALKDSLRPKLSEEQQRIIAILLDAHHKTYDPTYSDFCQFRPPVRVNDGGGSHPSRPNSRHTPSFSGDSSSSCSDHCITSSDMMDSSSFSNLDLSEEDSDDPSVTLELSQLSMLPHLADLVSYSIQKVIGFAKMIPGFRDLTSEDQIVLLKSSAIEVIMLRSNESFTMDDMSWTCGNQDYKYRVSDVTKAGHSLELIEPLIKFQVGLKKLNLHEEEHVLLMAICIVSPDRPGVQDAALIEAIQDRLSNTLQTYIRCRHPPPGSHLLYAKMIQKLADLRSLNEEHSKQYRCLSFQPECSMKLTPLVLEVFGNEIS
Assay: qHTS assay to identify small molecule antagonists of the vitamin D receptor (VDR) signaling pathway (AID 743223; active = well fitted inhibition curve with a large enough effect in the signal ratio in the repeat runs, not every such curve was filed as active; the % refers to the signal ratio)
Details: VDR-UAS-bla HEK293T, beta-lactamase FRET ratio, 16 h; series mostly up to 61 µM; activity change, negative = inhibition: at the top concentration
How it was run: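 Antagonist mode uses 1alpha,25-dihydroxyvitamin D3 at 3 nM final as stimulus. VDR-bla cells receive compounds in DMSO, incubate 16 h at 37C, then a beta-lactamase FRET substrate for 2 h at room temperature before fluorescence measurement.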
For `CCCCCCCCCC(=O)O`, the Potency was “inactive”. In the case of `NS(=O)(=O)c1cc2c(cc1Cl)NC=NS2(=O)=O`, the “activity change, negative = inhibition” value is reported as 4.25% (inactive). In the case of `CCCCC(CC)COC(C)=O` (stereo not given), the Potency is reported as “inactive”. For `NCCNCCNCCNCCN`, the activity change, negative = inhibition was 2.31% [at 6.95 µM] (inactive). For `CCOC(=O)C1OC1c1ccccc1` (stereo not given), the Potency was “inactive”. For `CCCCCCCCC`, the “activity change, negative = inhibition” value was -2.62% [at 78.8 µM] (inactive). With `CC1=C(/C=C/C(C)=C/C=C/C(C)=C/CO)C(C)(C)CCC1` the “activity change, negative = inhibition” value was -18.4% [at 78.8 µM] (inactive). For `CC1(C)O[C@@H]2C[C@H]3[C@@H]4C[C@H](F)C5=CC(=O)CC[C@]5(C)[C@H]4[C@@H](O)C[C@]3(C)[C@]2(C(=O)CO)O1`, the Potency was “inactive”. For `ClC1=C(Cl)C(Cl)(Cl)C(Cl)=C1Cl`, the Potency was “inactive”. In the case of `CS(=O)(=O)c1ccc([C@@H](O)[C@@H](CO)NC(=O)C(Cl)Cl)cc1`, the “activity change, negative = inhibition” value is reported as -0.64% (inactive). With `OC1CCCC1` the “activity change, negative = inhibition” value was -14.8% (inactive). With `CC(C)(N=C=O)c1cccc(C(C)(C)N=C=O)c1` the “activity change, negative = inhibition” value was -4.92% (inactive). For `OCCOCCOCCOCCO`, the Potency was “inactive”. In the case of `C=C1C2CCC(C2)C1(C)C` (stereo not given), the Potency is reported as “inactive”. With `O=S(=O)(Oc1ccc(Cl)cc1Cl)c1ccccc1` the Potency was “inactive”. With `C[C@@H]1O[C@@H](OC[C@H]2O[C@@H](Oc3c(-c4ccc(O)c(O)c4)oc4cc(O)cc(O)c4c3=O)[C@H](O)[C@@H](O)[C@@H]2O)[C@H](O)[C@H](O)[C@H]1O` the Potency was “inactive”. For `Cn1c([N+](=O)[O-])cnc1COC(N)=O`, the “activity change, negative = inhibition” value was 0.598% (inactive). In the case of `CC(C)(C)C1CCC(O)CC1` (stereo not given), the “activity change, negative = inhibition” value is reported as -16.8% [at 78.8 µM] (inactive). For `CCOC(=O)/C=C\C(=O)OCC`, the “activity change, negative = inhibition” value was -9.06% [at 78.8 µM] (inactive). In the case of `CCCCC(CC)C(=O)OCCOCCOCCOC(=O)C(CC)CCCC` (stereo not given), the “activity change, negative = inhibition” value is reported as 5.63% [at 78.8 µM] (inactive). With `O=[N+]([O-])C(CO)(CO)CO` the “activity change, negative = inhibition” value was -0.416% (inactive). For `CCCCC(CC)COC(=O)/C=C\C(=O)OCC(CC)CCCC` (stereo not given), the Potency was “inactive”. With `COC(=O)c1ccccc1O` the “activity change, negative = inhibition” value was -3.72% (inactive). For `Cc1ccc(C)c(C)c1`, the “activity change, negative = inhibition” value was -7.21% (inactive). In the case of `C=C(C)C(=O)OCCCCCCCCCCCC`, the Potency is reported as “inactive”. For `O=C1CCCCC1`, the Potency was “inactive”. With `CCc1ccc(O)cc1` the Potency was “inactive”.

System: not listed separately
Assay: qHTS assay to identify small molecule agonists of the vitamin D receptor (VDR) signaling pathway - cell viability counter screen (AID 743224); note: nearly all actives have a fitted effect of over 50% in size; note: potency is the fitted concentration of half-maximal effect
Details: VDR-bla HEK293T viability, CellTiter-Glo luminescence, 16 h; series mostly up to 62.6 µM; activity change, negative = cytotoxicity: at the top concentration
How it was run: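 In parallel with the bla FRET readout, cytotoxicity toward VDR-bla cells after 16 h compound exposure was assessed by CellTiter-Glo, with luminescence recorded after a 30 min room-temperature incubation.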
In the case of `CCCCCCCCCC(=O)O`, the Potency is reported as “inactive”. For `NS(=O)(=O)c1cc2c(cc1Cl)NC=NS2(=O)=O`, the Potency was “inactive”. In the case of `CC(C)Cc1ccccc1`, the Potency is reported as “inactive”. In the case of `Clc1cc(Cl)c(Cl)cc1Cl`, the Potency is reported as “inactive”. With `CCCCC(CC)COC(C)=O` (stereo not given) the “activity change, negative = cytotoxicity” value was 10.7% (inactive). For `NCCNCCNCCNCCN`, the Potency was “inactive”. With `CCOC(=O)C1OC1c1ccccc1` (stereo not given) the Potency was “inactive”. With `CC1COc2ccccc2N1C(=O)C(Cl)Cl` (stereo not given) the Potency was “inactive”. In the case of `CCCCCCCCC`, the Potency is reported as “inactive”. For `Cc1cc(O)cc(C)c1Cl`, the Potency was “inactive”. With `CC1=C(/C=C/C(C)=C/C=C/C(C)=C/CO)C(C)(C)CCC1` the “activity change, negative = cytotoxicity” value was -25.8% [at 81.1 µM] (inactive). For `CC1(C)O[C@@H]2C[C@H]3[C@@H]4C[C@H](F)C5=CC(=O)CC[C@]5(C)[C@H]4[C@@H](O)C[C@]3(C)[C@]2(C(=O)CO)O1`, the Potency was “inactive”. For `Nc1nc2ncc(CNc3ccc(C(=O)N[C@@H](CCC(=O)O)C(=O)O)cc3)nc2c(=O)[nH]1`, the Potency was “inactive”. With `ClC1=C(Cl)C(Cl)(Cl)C(Cl)=C1Cl` the Potency was “inactive”. For `CS(=O)(=O)c1ccc([C@@H](O)[C@@H](CO)NC(=O)C(Cl)Cl)cc1`, the Potency was “inactive”. For `OC1CCCC1`, the Potency was “inactive”. With `CC(C)(N=C=O)c1cccc(C(C)(C)N=C=O)c1` the Potency was “inactive”. With `OCCOCCOCCOCCO` the Potency was “inactive”. For `C=C1C2CCC(C2)C1(C)C` (stereo not given), the Potency was “inactive”. With `O=S(=O)(Oc1ccc(Cl)cc1Cl)c1ccccc1` the Potency was “inactive”. For `C[C@@H]1O[C@@H](OC[C@H]2O[C@@H](Oc3c(-c4ccc(O)c(O)c4)oc4cc(O)cc(O)c4c3=O)[C@H](O)[C@@H](O)[C@@H]2O)[C@H](O)[C@H](O)[C@H]1O`, the Potency was “inactive”. With `Cn1c([N+](=O)[O-])cnc1COC(N)=O` the Potency was “inactive”. For `CC(C)(C)C1CCC(O)CC1` (stereo not given), the Potency was “inactive”. With `CC1=C(CC(=O)O)c2cc(F)ccc2/C1=C\c1ccc(S(C)=O)cc1` (stereo not given) the Potency was “inactive”. In the case of `CCOC(=O)/C=C\C(=O)OCC`, the Potency is reported as “inactive”. For `CCCCC(CC)C(=O)OCCOCCOCCOC(=O)C(CC)CCCC` (stereo not given), the Potency was “inactive”. In the case of `O=[N+]([O-])C(CO)(CO)CO`, the Potency is reported as “inactive”. For `CC1CC(OC(=O)c2ccccc2O)CC(C)(C)C1` (stereo not given), the Potency was 34.3 µM (active) and inactive. With `CCCCC(CC)COC(=O)/C=C\C(=O)OCC(CC)CCCC` (stereo not given) the Potency was “inactive”. In the case of `Oc1c(Cl)cc(Cl)c(Cl)c1Cl`, the “activity change, negative = cytotoxicity” value is reported as -16.5% (inactive). With `CCCCCCCCCCCCN` the Potency was “inactive and 49 µM (active)”. For `C=C(C)C(=O)OCCC[Si](OC)(OC)OC`, the Potency was “inactive”. With `COC(=O)c1ccccc1O` the “activity change, negative = cytotoxicity” value was -18% (inactive). With `Cc1ccc(C)c(C)c1` the Potency was “inactive”. In the case of `C=C(C)C(=O)OCCCCCCCCCCCC`, the Potency is reported as “inactive”. In the case of `Nc1cc(-c2ccncc2)c[nH]c1=O`, the Potency is reported as “inactive”. For `O=C1CCCCC1`, the Potency was “inactive”. In the case of `CCc1ccc(O)cc1`, the Potency is reported as “inactive”.
